A short description of this test: A High Throughput Confirmatory Assay used to Identify Novel Compounds that Inhibit Mycobacterium Tuberculosis in the absence of Glycerol using Purified and Synthesized Compounds (4). Type of test: functional.

Results with a measured potency or affinity are listed apart.

Take `Cc1cc(Br)ccc1NC(=O)c1cnc(N2CCN(c3ccccn3)CC2)c2ccccc12`: the concentration for an effect of 90% (IC90) is > 51.1 µM (active).

The values are drawn from ChEMBL document CHEMBL1201862, “PubChem BioAssay data set” (2004).
